Experimental data as given in ChEMBL document CHEMBL4513216, “Probing the Open Global Health Chemical Diversity Library for Multistage-Active Starting Points for Next-Generation Antimalarials” (ACS Infect Dis, 2020).
Among all 69,000 compounds or so, about 8,600 (12%) showed an effect of 50% or more. The list comes from a sample in which strong results are over-represented; it also holds similar structures and randomly drawn compounds.

test system: Plasmodium berghei; assay: Screen against P. berghei liver stage (PbLuc), transformed with Luciferase, at 10uM; type: functional, HepG2; conditions: tested at 10 uM

Row | Structure (SMILES) | INHIBITION [%]
1 | COCCNC(=O)[C@H]1C[C@@H]2CCN(Cc3ccoc3)C[C@H]2O1 | 30.1
2 | CCCC(=O)N(CCCN1CCOCC1)c1nc2c(Cl)cccc2s1 | 71.4
3 | CN(C)c1ccc(C(=O)N2CCN(c3cnccn3)CC2)cn1 | 2.1
4 | CN(C)c1ccc(C(O)CNC(=O)NCCCc2ccccc2)cc1 (stereo unspecified) | 5.91
5 | CCc1nc(C)c(C(=O)N2C[C@@H]3CC[C@H]2CN(S(=O)(=O)N(C)C)C3)s1 | 40.7
6 | Cc1ccnn1CC(=O)Nc1cc(-c2ccncc2)[nH]n1 | 63.4
7 | Cc1nn(C)c2nc(N3CCC(C(O)c4ccccn4)CC3)sc12 (stereo unspecified) | 55.4
8 | Cc1cc(S(=O)(=O)NCC(O)c2sccc2C)ccc1F (stereo unspecified) | 13.9
9 | c1cncc(OCCCNC2COc3ccccc3C2)c1 (stereo unspecified) | 38.5
10 | CCn1cc(NC(=O)NCC(c2ccc(OC)cc2)N(C)C)cn1 (stereo unspecified) | 34.85
11 | Cc1nc(CN(C)C2CCN(Cc3nc(C4CC4)no3)C2)no1 (stereo unspecified) | 40.9
12 | Cc1ccc(C)c(-n2cc(CN3CCOCC3)c(-c3ccccc3)n2)c1 | 33.4
13 | COc1ccc(CN2CCC(c3nccnc3-n3ccnc3)CC2)cc1 | 35.2
14 | CS(=O)(=O)c1ccc(CN2CCCCC2c2ccc(F)cc2)cc1 (stereo unspecified) | 32.8
15 | Oc1cc(C2CCCCN2Cc2ccsc2)nc(-c2ccncc2)n1 (stereo unspecified) | 10.9
16 | Cc1nccn1CCC1CCCCN1Cc1ccc2c(c1)OCCO2 (stereo unspecified) | 51.3
17 | COCc1cc(N(C)CCC(O)c2ccccc2)n2nccc2n1 (stereo unspecified) | -27.3
18 | Cc1cc(C(=O)N2CCC(c3nnc(Cn4ccnc4)n3C)CC2)cs1 | -40.5

Row | Structure (SMILES) | INHIBITION [%]
19 | COCC1CN(c2ncccn2)Cc2cnn(CC3CC3)c21 (stereo unspecified) | 84.2
20 | CN(Cc1ccccc1)CC(O)Cn1cnc2c(Cl)cc(Cl)cc2c1=O (stereo unspecified) | 27.433
21 | Fc1cnc(N2CCCC3(CCN(Cc4ccoc4)C3)C2)nc1 (stereo unspecified) | 40.4
22 | O=C(NCc1nncn1C1CC1)c1cccnc1Oc1ccccc1 | 25.6
23 | CNS(=O)(=O)c1cc(C)c2[nH]c(=O)cc(C)c2c1 | 56
24 | CC(NC(=O)NCCCN(C(C)C)S(C)(=O)=O)c1ccncc1 (stereo unspecified) | -11.4
25 | Cc1nc(CCNC(=O)Nc2cc(C(F)(F)F)c[nH]c2=O)cs1 | 19.7
26 | c1cnc(Nc2ccc(C3CCCCN3)cn2)cn1 (stereo unspecified) | -15.1
27 | Fc1cnc(N2C[C@H]3CN(Cc4cccc(F)c4)C[C@H]3C2)nc1 | 60
28 | COc1ccc(CN2C[C@@H]3CCCO[C@@H]3[C@H](NS(C)(=O)=O)C2)cc1 | 2.01
29 | COc1nn(C)cc1C(=O)N1CCC(c2nnc(C(C)C)o2)CC1 | 37.5
30 | CN1CC2(CCCN(Cc3cccc(Oc4ccccc4)c3)C2)OC1=O (stereo unspecified) | 42.5
31 | COC1CN(C(=O)OCC(C)C)CCC(=O)N(C)c2ccccc21 (stereo unspecified) | 52.5
32 | CS(=O)(=O)N1CCC2(CCCN(c3ncc(F)cn3)C2)C1 (stereo unspecified) | 28.2
33 | O=C(c1cccc(Oc2ccccc2)c1)N1CCCC(O)(CO)CC1 (stereo unspecified) | 16.1
34 | COc1cccc(CCN2C[C@H]3CCNCC[C@H]3S2(=O)=O)c1 | 24.6
35 | CC(C)N1CCC(C(=O)NC[C@H]2CCc3ccccc3O2)CC1 | 61.5
36 | O=C1CC2(CCN(Cc3ccc(-c4ccccc4)s3)C2)C(=O)N1 (stereo unspecified) | 21.2
